Reference: PubChem BioAssay AID841 (Emory University Molecular Libraries Screening Center, 2007)
Hit rate of the full screen: of about 140,000 compounds, about 2,100 (1.5%) were called active. No stated cut-off is given here; in the data, active means protection mostly above about 24% (no sharp cut-off); inactive means mostly below about 26%. The sample as a whole holds a higher share of actives than the screen did.

Test: compounds protecting cells from measles virus cytopathic effect, primary screen, measles RdRp inhibitor project, single point, MLSMR library, absorbance (AID 841)
Conditions: Measles virus-infected cells, CPE protection, at 4 µM, active compounds read high

| SMILES | protection (pct of control) |
| --- | --- |
| COc1ccc(C2N3CC(C)(C)CN23)cc1 (stereo not given) | 8.77% (inactive) |
| Cc1nc2ccccn2c1P(=S)(N1CCCCC1)N1CCCCC1 | 4.18% (inactive) |
| O=C(C1CC(=O)N(C2CCCC2)C1)N1CCC2(CC1)OCCO2 (stereo not given) | 38.9% (active) |
| CC(=O)Nc1ccccc1C(=O)OCC(=O)c1cccc2ccccc12 | 26.2% (inactive) |
| Cn1c(C(=O)N2CCC(C(=O)N3CCC4(CC3)OCCO4)CC2)cc2sccc21 | 8.88% (inactive) |
| CN1CCN(c2cc(N3CCNCC3)ccc2[N+](=O)[O-])CC1 | 21.6% (inactive) |
| CC(C)N(CC#CCC1(O)c2ccccc2-c2ccccc21)C(C)C | 14.5% (inactive) |
| CCC(=O)CC(c1ccc([N+](=O)[O-])cc1)c1c(O)c2ccccc2oc1=O (stereo not given) | 15.5% (inactive) |
| Cc1ccc(N2C(=O)NC(=O)C(CCc3ccncc3)(Cc3cccc(Cl)c3Cl)C2=O)cc1 (stereo not given) | 7.36% (inactive) |
| COC(=O)C(O)(c1ccc(NC(=O)c2ccco2)c(OC)c1)C(F)(F)F (stereo not given) | 3.68% (inactive) |
| COC(=O)CN1C(=O)C2(C(C(=O)OC)=C(N)Oc3ccccc32)C2=C1CC(C)(C)CC2=O (stereo not given) | 2.86% (inactive) |
| c1ccc2sc(C3CCCNC3)nc2c1 (stereo not given) | 54.6% (active) |
| CCN(N=Nc1nonc1OC)c1nonc1OC | 5.4% (inactive) |
| Cc1cccc(-n2c(O)c(/C=N/N3CCOCC3)c(=O)[nH]c2=S)c1 | 1.74% (inactive) |
| CN(C)C(=O)Oc1ccc(OCc2cccc[n+]2C)cc1 | 6.21% (inactive) |
| O=C1NC(=O)C(CCc2ccccn2)(Cc2cccc(Cl)c2Cl)C(=O)N1c1ccc(Br)cc1 (stereo not given) | 10.4% (inactive) |
| O=c1[nH]c(=S)n(C2CC2)c(O)c1/C=N/N1CCOCC1 | 5.81% (inactive) |
| Cc1nn(Cc2ccccc2Cl)c(Cl)c1C(=O)OC(C(=O)NC(N)=O)C(C)C (stereo not given) | 14% (inactive) |
| Cc1cccc(OP(=O)(Oc2cccc(C)c2)OC(c2ccccc2)C(F)(F)F)c1 (stereo not given) | 1.45% (inactive) |
| CC(=O)N(C1=NCCCS1)c1ccccc1F | 62.1% (active) |
| CCOC(=O)C(O)(c1ccc(N)c(OC)c1)C(F)(F)F (stereo not given) | 3.68% (inactive) |
| CCOC(=O)CC1=C(C(=O)OCC)C2(C(=O)N1)C(C(=O)OC)=C(N)Oc1ccccc12 (stereo not given) | 9.79% (inactive) |
| CCOC(=O)C(O)(c1ccc(NC(=O)c2ccco2)c(OC)c1)C(F)(F)F (stereo not given) | 39.8% (active) |
| COc1c(O)ccc2c1-c1c3c(cc4c1C(C2)N(C)CC4)OCO3 (stereo not given) | 6.07% (inactive) |
| CN(C)c1ccc(/C=C2\CC3C4CC=C5CC(O)CCC5(C)C4CCC3(C)C2=O)cc1 (stereo not given) | 2.96% (inactive) |
| CNC(=O)N(C)c1nnc(C(C)(C)C)s1 | 54.7% (active) |
| CC(C(=O)Nc1ccc(Cl)cc1Cl)N1CC=C(c2ccccc2)CC1 (stereo not given) | 9.49% (inactive) |
| Cc1ccnc(-n2c(C)cc(/C=C3\C(=O)NC(=S)N(C)C3=O)c2C)c1 | 5.91% (inactive) |
| CCOC(=O)C(O)(c1ccc(N=Cc2ccccc2O)c(C)c1)C(F)(F)F (stereo not given) | 5.53% (inactive) |
| C=CCN1C(=O)C2(C(C(=O)OCC)=C(N)Oc3c2c(=O)oc2ccccc32)c2ccccc21 (stereo not given) | 81% (active) |
